From PubChem
PLK1 PBD inh = qHTS for Inhibitors of PLK1-PDB (polo-like kinase 1 - polo-box domain): Primary Screen. Serine/threonine-protein kinase PLK1 (Homo sapiens), P53350. Plk1 PBD binding of FITC phosphopeptide, fluorescence polarization. Potency, µM, inactives show max response, negative = inhibition, hits mostly inhibitors. hit rate 2.8% among 360,000. AID 720504, 2013; also: series mostly up to about 57 µM; % is scaled to controls: 0 for no effect and ±100 for the full control effect; nearly all actives have a fitted effect of over 65% in size
Pin1 inhibitor = qHTS Assay to Find Inhibitors of Pin1; Pin1 FP peptide displacement, HiFluor488, 10 min; Potency, µM (doses to about 115 µM), inactives show top-dose activity, negative = inhibition, actives largely listed as inhibitors; hit rate 0.009% among 390,000; active = well fitted inhibition curve with a large enough effect in the polarisation, with a control signal flat, not every such curve was filed as active; inconclusive = small, poorly fitted or top-dose-only effect, or effect the other way, or a change in a side signal; inactive = no such curve, though single readings can be large or run the other way; the % refers to the polarisation; also: % is scaled to controls: 0 for no effect and ±100 for the full control effect
TDP1 inh = qHTS Assay for Inhibitors of Tyrosyl-DNA Phosphodiesterase (TDP1); Tyrosyl-DNA phosphodiesterase 1 (Homo sapiens), Q9NUW8; recombinant TDP1, AlphaScreen DNA substrate cleavage; hit rate 0.28% among 350,000; Potency, µM (titrated, usually from 130 µM), without a hit: at the highest dose activity change, negative = inhibition, hits mostly inhibitors; also: % is scaled to controls: 0 for no effect and ±100 for the full control effect; nearly all actives have a fitted effect of over 40% in size
Target sequence (Q9NUW8 whole entry, looked up): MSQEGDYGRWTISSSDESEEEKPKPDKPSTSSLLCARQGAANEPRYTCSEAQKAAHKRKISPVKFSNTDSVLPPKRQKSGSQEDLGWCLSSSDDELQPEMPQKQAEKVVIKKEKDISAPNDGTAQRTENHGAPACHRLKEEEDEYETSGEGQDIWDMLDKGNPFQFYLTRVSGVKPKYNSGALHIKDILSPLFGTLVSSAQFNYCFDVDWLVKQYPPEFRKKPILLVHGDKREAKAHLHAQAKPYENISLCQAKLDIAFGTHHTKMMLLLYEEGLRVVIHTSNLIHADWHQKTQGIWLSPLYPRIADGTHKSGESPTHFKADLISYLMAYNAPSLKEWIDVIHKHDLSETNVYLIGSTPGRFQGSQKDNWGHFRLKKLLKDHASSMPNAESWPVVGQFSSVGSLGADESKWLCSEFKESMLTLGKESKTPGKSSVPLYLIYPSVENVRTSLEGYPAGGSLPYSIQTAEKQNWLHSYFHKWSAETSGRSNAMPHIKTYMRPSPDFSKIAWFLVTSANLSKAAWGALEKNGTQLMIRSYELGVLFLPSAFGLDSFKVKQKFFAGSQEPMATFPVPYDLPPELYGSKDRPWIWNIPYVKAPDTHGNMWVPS
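Recombinant E. coli-expressed Tdp1 (1 nM) preincubated with compound 15 min at RT, then 5'-biotin/3'-phosphotyrosine-FITC DNA substrate (15 nM) added for 5 min. AlphaScreen beads (10 ug/ml) added, 10 min RT; tyrosine-FITC cleavage read as signal loss.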
VDR inhibitor = Inhibitors of the vitamin D receptor (VDR): qHTS. Vitamin D3 receptor (Homo sapiens), P11473. VDR-SRC2-3 peptide fluorescence polarization, 2 h. Potency, µM, without a hit: max response, negative = inhibition, most hits filed as inhibitors. hit rate 0.93% among 400,000; also: % is scaled to controls: 0 for no effect and ±100 for the full control effect
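Fluorescence polarization assay measuring small-molecule disruption of VDR binding to the coregulator peptide SRC2-3. Compounds were pin-transferred (23 nl) into the reagent mix and incubated 2 h at room temperature before reading.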
Tb PFK inh = qHTS Assay to Find Inhibitors of T. brucei phosphofructokinase. ATP-dependent 6-phosphofructokinase (Trypanosoma brucei brucei), O15648. T. brucei PFK, ADP-Glo luminescence. Potency, µM (doses to about 57.5 µM), without a hit: at the highest dose activity, negative = inhibition, usual class: inhibitors. hit rate 0.17% among 330,000. AID 485367, 2010;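 also: 0% = uninhibited 1x PFK enzyme wells and -100% = no-enzyme wells; nearly all actives have a fitted effect of over 60% in size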
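PFK 1.25 nM, F6P 0.5 mM, ATP 0.1 mM, 0.1 M TEA pH 8.0, 5 mM MgCl2, 0.01% Tween20, 0.1% BSA; 45 min RT. ADP-Glo readout. qHTS titration up to 57 uM; curves fitted, compounds curve-classed.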
S-ASM inh = Inhibitors of Secretory Acid Sphingomyelinase (S-ASM): qHTS; hit rate 0.006% among 340,000; placental ASM, HMU-PC fluorogenic substrate, 60 min; Sphingomyelin phosphodiesterase (Homo sapiens), P17405; Potency, µM (highest dose often 57.5 µM), inactives show at the highest dose activity change, negative = inhibition, usual class: inhibitors
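Fluorescence read-out (Ex 386 nm, Em 447 nm) after stopping the reaction at pH 10. Enzyme: ASM from human placenta; substrate HMU-PC0, 9 uM final; 60 min, 37 °C. Compound preincubation 10 min, ambient temperature.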
TbPYK confirm = qHTS of Trypanosoma Brucei Inhibitors: Confirmatory Assay for Cherry-picked Compounds | shares compounds with PLK1 PBD inh | recombinant TbPYK, Kinase-Glo ATP luminescence | Potency, µM (series often up to 76.9 µM), for inactives: top-dose activity change, negative = inhibition, hits mostly inhibitors | hit rate 67% among 890 | AID 720569, 2013; also: % is scaled to controls: 0 for no effect and ±100 for the full control effect; nearly all actives have a fitted effect of over 70% in size
TbPYK ADP-Glo = qHTS of Trypanosoma Brucei Inhibitors: Orthogonal Assay for Cherry-picked Compounds; shares compounds with PLK1 PBD inh; recombinant TbPYK, ADP-Glo luminescence, 60 min; Potency, µM (top dose mostly 76.9 µM), for inactives: at the highest dose activity change, negative = inhibition, hits mostly inhibitors; hit rate 62% among 890; AID 720584, 2013; also: % is scaled to controls: 0 for no effect and ±100 for the full control effect; nearly all actives have a fitted effect of over 75% in size
Numbers without * were called inactive; ? = inconclusive; · = no result given; [ ] = dose if it differs, or a comment. Only some compounds are listed: those with a hit (about 3.1% of all), similar ones and a draw of the others. Unless noted, calls follow the shape of the dose curve; as a rule, active = well fitted curve in the direction sought with a large enough effect; inconclusive = small, poorly fitted or top-dose-only effect, or another doubt; inactive = no such curve, though single readings can be large; an effect the other way counts as inactive or inconclusive. Potency is read from the fitted curve at half-maximal effect.

SMILES	PLK1 PBD inh	Pin1 inhibitor	TDP1 inh	VDR inhibitor	Tb PFK inh	S-ASM inh	TbPYK confirm	TbPYK ADP-Glo
CCc1ccc(S(=O)(=O)c2nnn3c2nc(NC2CCCCCC2)c2sccc23)cc1	·	-2%	-8%	2%	·	·	·	·
CC1=C(c2ccc(C(C)C)cc2)S(=O)(=O)NC1=NCc1ccccc1Br	·	16%	3%	10%	·	·	·	·
COc1ccccc1/C=C1\C(=O)Nc2ccccc21	3%	4%	8%	-28%	0%	-5%	·	·
COc1ccc(CN(C)S(=O)(=O)c2nnc(NC(=O)C(C)C)s2)cc1OC	·	-2%	6%	5%	·	·	·	·
COc1cccc(C2c3c(ncn(-c4cccc(F)c4)c3=N)Oc3ccc4ccccc4c32)c1 (stereo not drawn)	·	9%	4%	·	·	·	·	·
COC(=O)c1c(-c2ccc(C(C)(C)C)cc2)csc1NC(=O)C1C2CCC(O2)C1C(=O)O (stereo not drawn)	2.7µM*	-3%	0%	45µM*	-26%	-2%	4.5µM*	14µM*
COc1ccc(N2C(=O)c3ccccc3NC2c2ccc(OC)c(COc3ccc(NC(C)=O)cc3)c2)cc1 (stereo not drawn)	·	38%	3%	-2%	·	·	·	·
CC(C)CN(C(=O)CN1CCN(c2ccc(O)cc2)CC1)c1c(N)n(CC(C)C)c(=O)[nH]c1=O	-11%	-10%	-3%	-9%	-16%	18%	?	?
CC(=O)N1CC[n+]2c(-c3ccc(Cl)cc3)csc21	6µM*	-11%	0%	20µM*	-25%	16%	16µM*	7.1µM*
CCCN1C(=O)S/C(=C\c2ccc(N3CCOCC3)o2)C1=O	105%	?	?	32µM*	?	-8%	?	40µM*
O=C(c1ccccc1)c1ccccc1N1C(=O)C=CC1=O	3.4µM*	9%	10%	25µM*	?	5%	4µM*	4µM*
COc1ccc(O)c(/C=c2/sc3nc4cc(C)c(C)cc4n3c2=O)c1	11µM*	9%	3%	?	-25%	1%	10µM*	11µM*
O=c1[nH]cnc2c1ncn2[C@H]1C[C@H](O)[C@@H](CO)O1	·	7%	0%	?	·	·	·	·
COc1cccc(NC(=O)c2sc3nc(N4CCOCC4)c4c(c3c2N)CCCC4)c1	?	2%	3%	12%	2%	-5%	?	?
COc1ccc(/C=C2/C(=O)ON=C2C)cc1Br	1.9µM*	-1%	·	?	1%	-2%	?	?
O=C1/C(=C\c2ccncc2)CCc2ccccc21	-8%	-2%	0%	79µM*	-22%	1%	?	7%
O=C(NCc1ccc(Cl)cc1)C(=O)NCC(c1ccco1)S(=O)(=O)c1cccs1 (stereo not drawn)	·	4%	-3%	8%	·	·	·	·
O=C(/C=C/c1cccs1)c1ccc(NC(=O)c2cccc(Br)c2)cc1	-4%	51%	3%	-6%	-14%	-8%	·	·
O=C(O)c1ccc2nc(-c3ccco3)c(-c3ccco3)nc2c1	12µM*	?	-11%	?	?	282%	14µM*	16µM*
COC(=O)/C(=N/Nc1ccccc1C)Sc1nnc(C(O)c2ccccc2)n1-c1ccccc1 (stereo not drawn)	-10%	1%	-3%	6%	-2%	-3%	35µM*	35µM*
COc1ccccc1C(=O)N/C(=C\c1ccc(Br)cc1)C(=O)NCC(=O)O	-10%	-2%	0%	-14%	4%	9%	·	·
CS(=O)(=O)N1CCN(c2nc(-c3ccc(Br)cc3)cs2)CC1	·	-3%	·	·	·	·	·	·
